Unmarked numbers belong to inactive results. The rule behind the calls is not given here.
The compounds below were run against Pantothenate synthetase (Mycobacterium tuberculosis (strain ATCC 25618 / H37Rv)) (UniProt P9WIL5) (assay: Coupled enzyme confirmation of inhibitors against recombinant Mtb PanC (AID 375;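 note: 0% = full reaction with vehicle and 100% = no enzyme background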)). Conditions: coupled enzyme assay; at 10 µM, active compounds read high.
Chain of Pantothenate synthetase (Mycobacterium tuberculosis (strain ATCC 25618 / H37Rv)) (P9WIL5 whole entry, looked up): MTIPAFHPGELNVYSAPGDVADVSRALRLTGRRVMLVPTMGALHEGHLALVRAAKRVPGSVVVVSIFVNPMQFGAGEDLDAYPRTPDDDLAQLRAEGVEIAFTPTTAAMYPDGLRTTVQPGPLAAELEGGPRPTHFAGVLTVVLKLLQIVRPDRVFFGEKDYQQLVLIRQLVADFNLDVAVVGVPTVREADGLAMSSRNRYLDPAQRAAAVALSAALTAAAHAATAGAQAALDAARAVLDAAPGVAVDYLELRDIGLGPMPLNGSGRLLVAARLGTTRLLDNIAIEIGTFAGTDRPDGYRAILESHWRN
CCN(CC)C(=O)Cn1c(=O)n(Cc2ccccc2Cl)c2c1c(=O)n(C)c(=O)n2C gave an inhibition of 3%.
Compound COc1ccc(CC(=O)OCn2nnc3ccccc3c2=O)cc1 has an inhibition of 4%.
CCCn1c(-c2ccc(F)cc2)cnc1SCC(=O)O gave an inhibition of 0%.
For COC(=O)C(C)Oc1ccc2c3c(c(=O)oc2c1)CCCCC3 (stereo not given), the inhibition was 2%.
Compound Cc1ccc(-c2noc(CCC(=O)NCC3CCN(Cc4cccc(C)c4)CC3)n2)cc1 has an inhibition of 8%.
Compound CC(C)(C)c1cc(NC(=O)c2cc(F)c(F)c(F)c2F)no1 has an inhibition of 0%.
Work on CCCNC(=O)c1cc(S(=O)(=O)N2CCc3ccccc32)ccc1F yielded an inhibition of 0%.
Compound C/C=C/Cn1c(SCCCc2ccccc2)nc2c1c(=O)[nH]c(=O)n2C has an inhibition of 0%.
CC(C)CSc1nc2ccccc2n1CC(N)=O showed an inhibition of 5%.
In the case of Cc1ccc(C(C)C)c(OCc2nnc(SCC(=O)Nc3ncc(C)s3)n2C)c1, the inhibition is reported as 2%.
In the case of Cc1cc(C)c2cc3c(ccn3C3OC[C@H](O)[C@H](O)[C@H]3O)cc2n1 (stereo not given in full), the inhibition is reported as 4%.
Work on Cc1ccc(CCNC(=O)C2CCCN2S(=O)(=O)c2ccc3c(c2)CCC(=O)N3)cc1 (stereo not given) yielded an inhibition of 6%.
O=C(CSc1nnnn1C1CCCC1)NCc1ccc2c(c1)OCO2 was tested, and the inhibition was 0%.
Work on CCN(CC)S(=O)(=O)c1ccc(C(=O)Oc2ccc3c(c2)OCO3)cc1 yielded an inhibition of 2%.
N#CCSCC(=O)Nc1ccc(F)cc1 was tested, and the inhibition was 0%.
Work on COc1ccccc1C(=O)NCCNC(=O)c1ccco1 yielded an inhibition of 0%.
For O=C(NCCc1ccccc1)C1CCN(S(=O)(=O)N2CCC3(CC2)OCCO3)CC1, the inhibition was 4%.
O=C1c2ccccc2C(=O)N1CCN1CCCCC1 showed an inhibition of 7%.
For c1ccc(CC2CCN(Cc3nc(-c4ccccc4)no3)CC2)cc1, the inhibition was 3%.
With S=c1[nH]ncn1-c1ccccn1 the inhibition was 5%.
With Cc1ccc(C)c2[nH]c(=O)c(CN(CCN3CCCC3)C(=O)Nc3cccc(Cl)c3)cc12 the inhibition was 0%.
In the case of CCOC(=O)c1cc2c(=O)n3cccc(C)c3nc2n(CCOC)c1=NC(=O)c1ccncc1, the inhibition is reported as 0%.
In the case of CCCn1c2c(c(O)c(C(=O)Nc3ccc(C)cn3)c1=O)CCCC2, the inhibition is reported as 4%.
O=C(c1ccccc1)c1ccc2nc[nH]c2c1 was tested, and the inhibition was 0%.
For O=C(Nc1ccccc1C(F)(F)F)c1cc(S(=O)(=O)N2CCOCC2)ccc1F, the inhibition was 0%.
N#CC1=C(N)SC(N)=C(C#N)C1c1ccc(C(F)(F)F)cc1 was tested, and the inhibition was 0%.
Work on CC1NC(=O)NC1CCCCCC(=O)NCCc1ccccc1 (stereo not given) yielded an inhibition of 2%.
CCOCCOc1nc2c(c(=O)n(C)c(=O)n2C)n1Cc1ccc(C)cc1 was tested, and the inhibition was 0%.
In the case of O=C(CN(CCc1ccccc1)C(=O)CN1C(=O)COc2ccccc21)NCc1ccco1, the inhibition is reported as 10%.
In the case of CCc1nn(CC(=O)N2CCN(Cc3ccc4c(c3)OCO4)CC2)c(=O)c2cc3occc3n12, the inhibition is reported as 5%.
Cc1ccc(OCC(O)Cn2c(=N)n(CCN3CCCCC3)c3ccccc32)cc1 (stereo not given) showed an inhibition of 0%.
CSc1nc(N2CCOCC2)c2ccccc2n1 showed an inhibition of 0%.
For Cc1noc(/C=C/N(C)C)c1S(=O)(=O)N1CCCC(C(=O)NC2CCCCC2)C1 (stereo not given), the inhibition was 8%.
Cc1nc2ccccc2c2c1C(=O)N(CCC1=CCCCC1)C2=O showed an inhibition of 9%.
For COc1ccccc1CN1CCCC(C(=O)N(C)Cc2ccccc2)C1 (stereo not given), the inhibition was 0%.
With CCN(CC)c1ccc2c(C)c(-c3ccc(N)cc3)c(=O)oc2c1 the inhibition was 10%.
For NC(=O)CSCc1ccc(Br)cc1, the inhibition was 0%.
COC(=O)CN(c1ccc(OC)cc1)S(=O)(=O)c1ccc(OC)c(OC)c1 gave an inhibition of 0%.
With CC(=O)Nc1ccc(S(=O)(=O)N2CCC(NC(C)=O)(c3cccc(F)c3)CC2)cc1 the inhibition was 0%.
With CCOc1ccccc1NC(=O)CN(c1ccc(C)cc1)S(=O)(=O)c1c(C)noc1C the inhibition was 9%.

Source: PubChem BioAssay
